hcDAF-12 act: activates DAF-12 receptor from parasite H. contortus; activation, % at 6.8 µM; 370,000 tested, 1.4% active; HEK293 hcDAF-12 lit1-tk-luc reporter, luminescence; 0% DMSO, 100% Δ7-dafachronic acid;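 active means activation above the mean of all tested compounds plus 3 SD, cut at about 5.5% in these data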;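 further: 100% = response to 3 µM Δ7-dafachronic acid high control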
DAX1 inh-1: inhibits human nuclear receptor DAX1. HEK293 Gal4-DAX1 luciferase reporter, luminescence. inhibition, % at 6.75 µM. 340,000 tested, 0.99% active;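 active means inhibition above the mean over all tested compounds plus 3 SD, cut at about 4.2% in these data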;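 further: 0% = DAX1-transfected cells with DMSO and 100% = empty-vector control cells with DMSO; inhibition shows as a rise in luminescence from relieved DAX1 repression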
Target sequence (P51843 207-470 limits assumed): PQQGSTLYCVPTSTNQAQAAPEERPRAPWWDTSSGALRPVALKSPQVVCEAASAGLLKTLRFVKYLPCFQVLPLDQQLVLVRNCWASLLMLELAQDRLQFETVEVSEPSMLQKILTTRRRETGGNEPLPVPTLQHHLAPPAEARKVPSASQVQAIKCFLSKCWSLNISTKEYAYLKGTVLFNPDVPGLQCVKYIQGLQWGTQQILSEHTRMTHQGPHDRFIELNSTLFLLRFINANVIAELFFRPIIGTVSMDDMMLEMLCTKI
DAX1 inh-2: blocks DAX1 repression of SF-1 activated StAR promoter | inhibition, % at 6.8 µM | 370,000 tested, 1.1% active | HEK293T StAR-luciferase reporter, SF-1/DAX-1 repression relief | AID 652010;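 active means inhibition above the mean over all tested compounds plus 3 SD, cut at about 3.6% in these data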;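 further: 0% = DAX-1 cells with DMSO and 100% = cells lacking DAX-1 with DMSO; higher inhibition means more luminescence from relief of DAX-1 repression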
ssDAF-12 act: activates DAF-12 receptor from parasite S. stercoralis. HEK293 ssDAF-12/GRIP1 lit1-tk-luc reporter, luminescence; % of 3 µM dafachronic acid response. activation, % at 6.8 µM. 370,000 tested, 1% active. AID 652126;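 active means activation above the mean over all tested compounds plus 3 SD, cut at about 0.9% in these data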;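 further: 0% = DMSO-only wells and 100% = 3 µM delta7-dafachronic acid wells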
hgDAF12 agonist: activates the H. glycines DAF-12 receptor ligand-binding domain | activation, % at 6.8 µM | HEK293 GAL4-hgDAF12 UAS-luciferase reporter, agonist luminescence; normalized to butyrate control | 370,000 tested, 1.8% active | AID 687014;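 active means activation above a cutoff set at the mean of all screened compounds plus 3 SD, cut at about 10% in these data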;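 further: 0% = DMSO wells and 100% = sodium butyrate wells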
SMARCA2 act: increases SMARCA2 function in MMTV reporter cells; MG213 cells, MMTV-luciferase reporter, dexamethasone, overnight; activation, % at 9.1 µM; 370,000 tested, 1% active; in the data active means activation above about 7.8%;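 further: 0% = vehicle wells and 100% = reference activator wells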
SMARCA2 act conf: SMARCA2 activation, confirmation screen; MG213 cells, MMTV-luciferase with dexamethasone, luminescence, overnight; MG213 cells expressing E1A, Rb sequestered; DMSO wells 0%, reference activator 100%; 3,500 tested, 30% active; activation, % at 9.1 µM; shares compounds with SMARCA2 act;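 active means activation above its plate's cutoff, the mean activation of tested wells plus 3 SD, cut at about 7.9% in these data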
VP16 Luc act: counter-screen for SMARCA2 activators: GAL4-VP16 luciferase reporter activation. 3,500 tested, 41% active. HEK293 GAL4-VP16 pG5luc reporter, luciferase luminescence; scaled: DMSO wells 0%, SAHA wells 100%. activation, % at 9.1 µM. shares compounds with SMARCA2 act;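 active means activation above the solvent-only control well mean plus 3 SD, averaged across control plates, cut at about 5.2% in these data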
Starred values were filed as active, the others as inactive; x = not tested or not shown. A selection: hits, their analogues and other compounds. The true share with any hit is near 4.8%.

SMILES	hcDAF-12 act	DAX1 inh-1	DAX1 inh-2	ssDAF-12 act	hgDAF12 agonist	SMARCA2 act	SMARCA2 act conf	VP16 Luc act
O=C(Nc1ccccc1)c1ccc(OC(=O)c2cc3ccccc3o2)cc1	1	0	0	-1	2	-1	x	x
Cc1c(C(=O)Nc2cccc([N+](=O)[O-])c2)csc1-c1ccccc1	3	1	3	0	4	3	x	x
COc1ccc(COCC(O)CN2CCc3ccccc3C2)cc1OC (configuration not stated)	0	0	0	-2	4	8.8*	-2	3
Cc1c(C(=O)OCC(=O)c2ccc3c(c2)OCCO3)oc2ccccc12	2	-2	0	-1	1	8.0*	4	2
O=C(Nc1ccc(CCC(=O)N2CCCC2)cc1)c1ncn[nH]1	-1	0	0	-1	-2	8.2*	-5	2
Cc1ccc(Cn2ccnc2C(=O)Nc2ccccc2)cc1	3	1	1	1	7	9.3*	6	3
NS(=O)(=O)c1ccc(NC(=S)N2CCc3ccccc32)cc1	2	0	0	-1	0	2	x	x
OCC[C@@H]1C[C@@H](O)[C@H](O)[C@]2(OCCCc3ccccc32)O1	-1	1	0	-1	-2	1	x	x
C/C(=N\NC(=O)c1c([N+](=O)[O-])c(C)nn1C)c1ccc(NC(=O)C2CCCC2)cc1	0	0	-1	-1	3	-2	x	x
CC(C)OCCCNC1=C(Cl)C(=O)c2ccccc2C1=O	-2	x	0	-1	-3	9.4*	6	2
CCN(CC)c1ccc(NC(=O)c2cccc(C)c2OC)c(C)c1	0	1	2	-1	9	8.2*	14*	4
CCSc1nnc(CCNC(=O)OC(C)(C)C)o1	-1	-1	-1	-1	-1	9.5*	-2	0
O=C(Nc1ccc(-c2nc3cc(Cl)ccc3o2)cc1)C1CCCO1 (configuration not stated)	1	4	2	-1	12*	8.2*	4	10*
COc1ccccc1CC(=O)Nc1ccc2c(c1)OC1(CCCC1)O2	0	1	2	-1	8	0	x	x
COc1ccc(C(=O)NCC2(c3ccc(OC)c(OC)c3)CCCC2)cc1OC	-1	1	-1	-2	-1	8.9*	-1	-1
O=C(O)c1c[nH]c(=S)n1-c1ccc(F)cc1	-1	0	0	-1	-3	1	x	x
O=C(O)C(=O)/C(=C\c1cccc2ccccc12)c1ccc2ccccc2n1	2	1	1	0	1	0	x	x
Cc1cc(=O)oc2ccc(OCC(=O)N3CCc4ccccc43)cc12	0	0	0	-1	-3	-3	x	x
CCCCN1C(=O)C(CC(=O)NCCCN(C)C)CC(C(=O)N(C(C)C)C(C)C)=C1C (configuration not stated)	2	x	1	0	1	13*	8	0
Fc1ccc(CSc2nnc(-c3cccs3)o2)cc1	2	1	0	-2	4	0	x	x
O=C(Nc1nnc(SCc2ccccc2F)s1)c1ccco1	0	-1	0	-2	0	2	x	x
CCOCCCNC(=O)c1cccc(OC2CCN(S(C)(=O)=O)CC2)c1	4	3	1	0	8	8.3*	8	10*
CCOc1ccc(S(=O)(=O)N2CC(=O)Nc3ccccc32)cc1	-2	3	0	-1	3	-2	x	x
Cc1cccc(-c2nnc(-c3ccc4ccccc4c3)o2)c1	4	4.3*	3.6*	0	12*	11*	7	4

From PubChem BioAssay
